Laboratory results from PubChem BioAssay (NCATS).
Records with an inconclusive call do not appear. Unmarked numbers belong to inactive results. Activity calls are given as the source filed them. The call rests on the fitted dose curve; in most records, active means well fitted inhibition curve with a large enough effect; inconclusive means small, poorly fitted or top-dose-only effect; inactive means flat fitted curve, though single readings scatter.

Test system: HEK293
Assay: Cytotoxic Profiling of Annotated Libraries Using Quantitative High-Throughput Screening (AID 1296008); further: nearly all actives have a fitted effect of over 60% in size
Conditions: Five cell lines viability, CellTiter-Glo ATP luminescence, 48-72 h; max response: stronger effect = lower value
In short: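 Compounds were pin-transferred onto cells and incubated 48 or 72 hr at 37 degree Celsius, 95% humidity. CellTiter-Glo was added, plates sat 10 min at room temperature, then ATP-coupled luminescence was imaged as the viability read-out.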
On the % scale 0 is the no-effect control and ±100 the full control effect; potency means the concentration at half of the fitted maximal effect.

SMILES | Potency | max response
COc1cc(Br)c(Nc2nc(-c3c(C)nc4ncccn34)cs2)c(Br)c1 | 5800 nM (active) | 
CC(=O)OC12COC1CC(O)C1(C)C(=O)C(O)C3=C(C)C(OC(=O)C(O)C(NC(=O)OC(C)(C)C)c4ccccc4)CC(O)(C(OC(=O)c4ccccc4)C21)C3(C)C (centres undefined) |  | -76.3%
Nc1nc2c(ncn2[C@@H]2O[C@H](CO)[C@@H](O)[C@H]2O)c(=O)[nH]1 |  | -9.89%
C[C@@H]1C[C@H]2O[C@@H]2/C=C\C=C\C(=O)Cc2c(Cl)c(O)cc(O)c2C(=O)O1 | 87.3 nM (active) | 
N[C@@]1(C(=O)O)CC[C@H]2[C@H](C(=O)O)[C@H]21 |  | 4.28%
O=C1OCc2cc3cccc(O[C@@H]4O[C@H](CO)[C@@H](O)[C@H](O)[C@H]4O)c3c(O)c21 |  | -24.4%
CCCC1(c2ccccc2)NC(=O)N(CC(=O)N(C)Cc2c(F)cccc2Cl)C1=O (centres undefined) |  | -6.56%
CC/C=C\C/C=C\C/C=C\CCCCCCCC(=O)OCC(O)COC1OC(CO)C(O)C(O)C1O (centres undefined) |  | -1.09%
CCCCc1nc2cc(/C=C/C(=O)NO)ccc2n1CCN(CC)CC | 1840 nM (active) | 
COc1ccc(Cl)c(Nc2nc3ccccc3nc2NS(=O)(=O)c2cccc(NC(=O)C(C)(C)N)c2)c1 |  | -13.5%
Cc1cc(-c2cc(O)ccc2Cl)cc2nnc(Nc3ccc(OCCN4CCCC4)cc3)nc12 | 3260 nM (active) | 
C[S+](CC[C@H](N)C(=O)[O-])C[C@H]1O[C@@H](n2cnc3c(N)ncnc32)[C@H](O)[C@@H]1O (some centres undefined) |  | 3.53%
COC(=O)C[C@H]1C(C)(C)[C@H](OC(=O)C(C)C)[C@@]2(O)C(=O)[C@]1(C)C1CC[C@]3(C)C(CC(=O)O[C@H]3c3ccoc3)[C@]13O[C@@H]32 (some centres undefined) |  | -5.5%
c1cc(OCCCN2CCCCC2)ccc1CN1CCCCC1 |  | -18.4%
Cc1[nH]nc(C(F)(F)F)c1Cc1sc2c(c1C(=O)N1C[C@](C)(O)CO1)c(=O)n(C)c(=O)n2C(C)C | 51.7 nM (active) | 
Cc1[nH]c2ccccc2c1CCNC(=O)c1ccccc1F |  | 2.26%
CC(C)/C=C1\NC(=O)C(C(C)C)n2c1nc1c(c2=O)C=CC=CO1 (centres undefined) |  | 2.88%
CC1(C)CC[C@]2(C(=O)O[C@@H]3O[C@H](CO)[C@@H](O)[C@H](O)[C@H]3O)CC[C@]3(C)C(=CCC4[C@@]5(C)CC[C@H](O[C@@H]6O[C@H](C(=O)O)[C@@H](O)[C@H](O[C@@H]7O[C@H](CO)[C@H](O)[C@H](O)[C@H]7O)[C@H]6O)C(C)(C)C5CC[C@]43C)C2C1 (some centres undefined) |  | 1.5%
COc1cc2c(cc1OC)N1C(=O)C[C@]34C=CCN5CC[C@@H]2[C@@H](CC3)[C@]514 |  | -26.4%
CC(=O)O[C@H]1C[C@@]2(C)[C@@H](CC[C@H]3[C@@]4(C)C=CC(=O)[C@@H](C)[C@@H]4[C@H](O)C(=O)[C@@]32C)/C1=C(/CCC=C(C)C)C(=O)O |  | -6.72%

SMILES | Potency | max response
C[C@H](Oc1ccc(S(C)(=O)=O)cc1C(=O)N1CCN(c2ncc(C(F)(F)F)cc2F)CC1)C(F)(F)F |  | -24.7%
C/C(=C\CCC(C)CCO)C(=O)O[C@@H]1[C@@H](O)[C@H](OC2OC=C(C(=O)O)C3CCC(C)(O)C23)O[C@H](CO)[C@H]1O (some centres undefined) |  | 0.262%
CC(=O)c1ccc(O[C@@H]2O[C@H](CO)[C@@H](O)[C@H](O)[C@H]2O)cc1 |  | -8.37%
CC1OC(O[C@H]2CC[C@@]3(C)C(CC[C@]4(C)C3CC=C3C5CC(C)(C)CC[C@]5(C(=O)OC5OC(CO)C(OC6OC(COC7OCC(O)C(O)C7O)C(O)C(O)C6O)C(O)C5O)CC[C@]34C)C2(C)C)C(O)C(O)C1OC1OCC(OC2OCC(O)C(O)C2O)C(O)C1O (some centres undefined) |  | 1.98%
CC(=O)O[C@@H]1C[C@H](O)[C@@]23CO[C@H](O)[C@]1(C)C2C[C@@H](O)[C@]1(C)C3C(=O)[C@H](OC(C)=O)[C@@]2(C)[C@H](c3ccoc3)C[C@H]3O[C@]321 (some centres undefined) | 343 nM (active) | 
CCC(C)C(=O)O[C@H]1CCC=C2C=C[C@H](C)[C@H](CC[C@@H](O)C[C@@H](O)CC(=O)O)[C@H]21 (some centres undefined) |  | 0.832%
CC(C)C[C@H](CC(=O)NO)C(=O)N[C@@H](Cc1ccc2ccccc2c1)C(=O)N[C@@H](C)C(=O)NCCN |  | 0.393%
CCNC(=O)Nc1ccc(-c2nc3c(c(N4CCOC[C@@H]4C)n2)CCN(c2ncccn2)C3)cc1 | 184 nM (active) | 
CS(=O)(=O)c1ccc([C@H](CC2CCCC2)C(=O)Nc2nccs2)cc1 |  | -58%
CNC(=S)NS(=O)(=O)c1cc(CCNC(=O)c2cc(Cl)ccc2OC)ccc1OC |  | 0.225%
CC(C)=CCC[C@](C)(O[C@@H]1O[C@H](CO)[C@@H](O)[C@H](O)[C@H]1O)[C@H]1CC[C@]2(C)[C@@H]1[C@H](O)CC1[C@@]3(C)CC[C@H](O)C(C)(C)C3[C@@H](O[C@@H]3O[C@H](CO)[C@@H](O)[C@H](O)[C@H]3O[C@@H]3OC[C@@H](O)[C@H](O)[C@H]3O)C[C@]12C (some centres undefined) |  | -0.716%
OC[C@H]1O[C@@H](Oc2cc(O)c3c(c2)O[C@@H](c2ccc(O)cc2)[C@H](O)C3)[C@H](O)[C@@H](O)[C@@H]1O |  | -5.13%
COc1c2ccoc2cc2oc(CO[C@@H]3O[C@H](CO)[C@@H](O)[C@H](O)[C@H]3O)cc(=O)c12 |  | 1.44%
C[C@H](NC(=O)CCc1nc2ccccc2c(=O)[nH]1)c1ccccc1 |  | -7.11%
COc1cc(C2c3cc4c(c(O)c3CC(CO)C2C(=O)O)OCO4)cc(OC)c1O (centres undefined) | 2240 nM (active) | 
CC(C)Oc1ccc(C(=O)NC(CNC(=O)CN(C)C)Cc2ccc(-c3cn4cccc(C(C)O)c4n3)cc2)cc1Cl (centres undefined) | 206 nM (active) | 
CCN1CCN(Cc2ccc(NC(=O)Nc3ccc(Oc4cc(NC)ncn4)cc3)cc2C(F)(F)F)CC1 |  | -109%
O=C(O)c1ccc(CN2CCC(CN[C@@H]3C[C@H]3c3ccccc3)CC2)cc1 |  | -15.7%
COC(=O)N(C)c1c(N)nc(-c2nn(Cc3ccccc3F)c3ncccc23)nc1N |  | -0.877%
